In the library only some 10% were active in any assay of this set; here they are far more common.
HEK cytotox = Cytotoxic Profiling in HEK 293 Cell Line of Diverse Libraries Using Quantitative High-Throughput Screening; Potency, µM (doses to about 115 µM), inactives show top-dose activity change, negative = cytotoxicity, most hits filed as inhibitors; hit rate 6.6% among 94,000; HEK 293 viability, ATP luminescence (CellTiter-Glo), 48-72 h; further: nearly all actives have a fitted effect of over 60% in size
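Read-out: CellTiter-Glo ATP luminescence. Cells: HEK 293, 250 cells/well. Exposure: 48 or 72 hr, 37 degree Celsius.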
hNpr1 antagonist = Natriuretic polypeptide receptor (hNpr1) antagonism - Primary qHTS; Atrial natriuretic peptide receptor 1 (Homo sapiens), P16066; HEK293 hNpr1 GloSensor cGMP, ANP-stimulated luminescence; Potency, µM (highest dose often 46.3 µM), inactives show at the top dose activity change, negative = inhibition, most hits filed as inhibitors; hit rate 1.6% among 76,000; AID 1347048, 2019; calls by dose curve; further: nearly all actives have a fitted effect of over 60% in size
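HEK293 cells stably expressing human Npr1 and cGMP GloSensor pGS-40F, loaded 2 h with 2% GloSensor reagent, given compound 30 min at room temperature. Luminescence read before and 20 min after 0.1 nM hNppA.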
NIH3T3 tox = Cytotoxic Profiling in NIH 3T3 Cell Line of Diverse Libraries Using Quantitative High-Throughput Screening | NIH 3T3 viability, CellTiter-Glo ATP luminescence, 48-72 h | Potency, µM (highest dose often 96.7 µM), without a hit: at the highest dose activity change, negative = cytotoxicity, hits mostly inhibitors | hit rate 4.3% among 94,000; further: nearly all actives have a fitted effect of over 55% in size
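Mouse fibroblast NIH 3T3 cells, 400 per well, received compound via pintool and were incubated for 48 or 72 hr prior to CellTiter-Glo ATP luminescence measurement.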
Luciferase inh = Firefly luciferase inhibition profiling of diverse chemical library using quantitative high-throughput screening; Luciferin 4-monooxygenase (Photinus pyralis), P08659; purified P. pyralis luciferase, luminescence, biochemical; Potency, µM (series often up to 115 µM), usual class: inhibitors; hit rate 2.5% among 76,000; AID 1347043, 2019; further: nearly all actives have a fitted effect of over 65% in size
Target sequence (P08659 whole entry, looked up): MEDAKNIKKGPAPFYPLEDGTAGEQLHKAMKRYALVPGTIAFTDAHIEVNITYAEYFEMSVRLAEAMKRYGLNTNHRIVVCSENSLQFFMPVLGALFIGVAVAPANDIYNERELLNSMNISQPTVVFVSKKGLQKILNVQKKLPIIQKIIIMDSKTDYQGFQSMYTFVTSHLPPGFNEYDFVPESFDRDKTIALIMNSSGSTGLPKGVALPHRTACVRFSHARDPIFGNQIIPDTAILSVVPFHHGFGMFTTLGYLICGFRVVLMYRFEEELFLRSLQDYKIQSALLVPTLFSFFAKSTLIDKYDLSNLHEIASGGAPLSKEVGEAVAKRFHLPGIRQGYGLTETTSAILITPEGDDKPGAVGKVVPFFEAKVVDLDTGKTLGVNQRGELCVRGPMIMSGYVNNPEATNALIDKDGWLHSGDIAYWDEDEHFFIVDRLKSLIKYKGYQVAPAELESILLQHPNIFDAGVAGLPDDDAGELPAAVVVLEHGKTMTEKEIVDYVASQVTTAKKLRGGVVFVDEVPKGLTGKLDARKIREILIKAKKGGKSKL
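Luminescence read by CCD imaging after purified firefly luciferase (10nM final) was added to substrate buffer holding 10uM D-luciferin and 10uM ATP, pH 7.5, pre-dosed with compound.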
GPT2 inhibitor = Primary qHTS assay for inhibitors of Glutamate pyruvate transaminase 2 (GPT2). hit rate 0.25% among 100,000. Alanine aminotransferase 2 (Homo sapiens), Q8TD30. Recombinant GPT2, coupled pyruvate oxidase/HRP Amplex Red fluorescence. Potency, µM (top dose mostly 57.7 µM), for the others: at the highest dose activity change, negative = inhibition, usual class: inhibitors; further: nearly all actives have a fitted effect of over 60% in size
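Inhibition is scored from Amplex Red fluorescence generated when pyruvate oxidase and HRP act on pyruvate released by GPT2. Reactions contain 10ng/uL enzyme, 250uM a-KG and 2mM L-alanine and run 30 min at room temperature.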
An asterisk follows results filed as active; i = inactive; ? = inconclusive; / = no result given; [ ] = remark or other dose. Unless noted, the call rests on the fitted dose curve; in most records, active means well fitted curve in the direction sought with a large enough effect; inconclusive means small, poorly fitted or top-dose-only effect, or another doubt; inactive means no such curve, though single readings can be large; an effect the other way counts as inactive or inconclusive. On the % scale 0 is the no-effect control and ±100 the full control effect; potency means the concentration at half of the fitted maximal effect.

SMILES | HEK cytotox | hNpr1 antagonist | NIH3T3 tox | Luciferase inh | GPT2 inhibitor
Cc1ncc2c(n1)C[C@@H]1CC[C@H]2N1C(=O)Nc1ccc2c(c1)OCCO2 | i | 5% | 4% | 32µM* | i
C[C@@H]1CN(Cc2ccc(F)cc2)CCN1C(=O)COc1ccc(Cl)cc1NC(N)=O | / | / | / | / | 0%
COc1cc2c(cc1OCc1ccccc1)NC(=O)C21CCN(CC2CC2)CC1 | 40µM* | -1%[70.6 µM] | 32µM* | ? | 3%[88.5 µM]
CCCCCn1cc(C(=O)Cc2ccccc2OC)c2ccccc21 | / | / | / | / | -24%
CC(=O)NC[C@H]1C[C@@H]2CCN1C[C@@H]2c1cc(-c2ccc3ccccc3c2)nn1C | 56µM* | 3%[70.6 µM] | 32µM* | ? | 3%[88.5 µM]
COc1cc2c(cc1OC1CCCC1)NC(=O)C21CCN(c2ncc(C(C)C)cn2)CC1 | ? | -2%[70.6 µM] | ? | i | -8%[88.5 µM]
CCOC(=O)[C@H]1CN(C(=O)NC2CCCC2)[C@]2(C)C(=O)N(C)c3ccccc3[C@H]12 | ? | / | -27%[46.1 µM] | / | -4%[27.3 µM]
COc1cc2c(cc1OCC1CC1)NC(=O)C21CCN(CCC(C)C)CC1 | -28%[172 µM] | 3%[70.6 µM] | ? | i | i
CN1CCNc2cc(NCc3ccccc3)ncc2C1 | ? | -2%[70.6 µM] | 89µM* | 25µM* | ?
COc1cc2c(cc1OCc1ccncc1)NC(=O)C21CCN(c2ccccn2)CC1 | ? | -27%[70.6 µM] | ? | i | 4%[88.5 µM]
CCOC(=O)[C@H]1CN(C(=O)CCc2ccccc2)[C@]2(C)C(=O)N(CCOC(C)=O)c3ccccc3[C@H]12 | 89µM* | / | -29% | / | /
Cc1ccc(C(=O)N2CCC3(CC2)c2nccn2-c2ccccc2CN3CC(C)C)cc1F | 35µM* | -20% | 35µM* | i | 4%
COc1cccc(-c2cnc3[nH]cc(CC(=O)N4CCN(C)CC4)c3c2)c1 | ? | -19%[70.6 µM] | ? | 20µM* | i
COc1cc2c(cc1OCc1ccccc1)N(C(=O)CC1CC1)CC21CCN(C)CC1 | 112µM* | 12%[70.6 µM] | 79µM* | i | i
CN(Cc1ccccc1)C[C@H]1CN2CC[C@H]1C[C@@H]2CNC(=O)c1ccccc1 | ? | 1%[70.6 µM] | ? | i | -15%[88.5 µM]
COc1ccc(S(=O)(=O)NC[C@H]2C[C@@H]3CCN2C[C@@H]3CN(C)c2ccccc2)cc1 | ? | 1%[70.6 µM] | 35µM* | i | 3%[88.5 µM]
Cc1sc2c(c1C)C(c1ccc(Cl)cc1)=N[C@@H](CC(N)=O)c1nnc(C)n1-2 | / | / | / | / | -7%
Cn1nc(C2CCCCC2)cc1[C@H]1CN2CC[C@H]1C[C@@H]2CNC(=O)c1ccc2c(c1)OCO2 | ? | -2% | ? | i | -6%
O=C(Cc1c[nH]c2ncc(-c3cccnc3)cc12)N1CCN(Cc2ccccc2)CC1 | ? | 1%[70.6 µM] | ? | ? | 3%[88.5 µM]
COc1cc2c(cc1Oc1ccccc1)NC(=O)C21CCN(Cc2nccn2C)CC1 | 100µM* | 1%[70.6 µM] | ? | i | 3%[88.5 µM]
O=C(CCc1nc2ccccc2[nH]1)N1[C@H]2CC[C@@H]1c1cnc(-c3ccc(F)cc3)nc1C2 | -28% | -2% | -13% | i | -7%
COc1ccc2c3c1O[C@H]1[C@@H](O)C=C[C@H]4[C@@H](C2)N(C)CC[C@@]341 | / | / | / | / | i
C=C(C)C(=O)O[C@H]1[C@@H]2[C@H](C)C(=O)O[C@@H]2C[C@@H](C)[C@@H]2C=CC(=O)[C@]21C | / | / | / | / | 4%[27.3 µM]
COc1ccc(S(=O)(=O)NC[C@H]2C[C@@H]3CCN2C[C@@H]3CN2CCC(Cc3ccccc3)CC2)cc1 | ? | -16% | 13µM* | i | 4%
Cc1cccc(NC(=O)N[C@@H]2N=C(c3ccccc3)c3ccccc3N(C)C2=O)c1 | / | / | / | / | -11%
SMILES | HEK cytotox | hNpr1 antagonist | NIH3T3 tox | Luciferase inh | GPT2 inhibitor
COc1ncccc1-c1cnc2[nH]cc(CC(=O)N3CCN(C)CC3)c2c1 | -25%[172 µM] | 3%[70.6 µM] | ? | i | i
COc1cc2c(cc1OCc1ccncc1)NC(=O)C21CCN(CC2CC2)CC1 | -23%[172 µM] | 6%[70.6 µM] | 100µM* | i | 1%[88.5 µM]
Cn1nc(-c2ccc3ccccc3c2)cc1[C@H]1CN2CC[C@H]1C[C@@H]2CNC(=O)NCc1ccccc1 | ? | -12% | 18µM* | i | ?
CCOC(=O)[C@H]1CN(C(=O)c2cc3ccccc3s2)[C@]2(C)C(=O)N(CC3CC3)c3ccccc3[C@H]12 | ? | / | ? | / | i
CC(C)=CCC[C@]1(C)C=Cc2c(O)c3c(c(CC=C(C)C)c2O1)O[C@]12C(=C[C@@H]4CC1C(C)(C)O[C@@]2(C/C=C(/C)C(=O)O)C4=O)C3=O | / | / | / | / | i
CCOC(=O)[C@H]1CN(C(=O)Cc2ccccc2)[C@]2(C)C(=O)N(CCOC(C)=O)c3ccccc3[C@H]12 | ? | / | -22%[46.1 µM] | / | i
COc1ccc(OC)c(S(=O)(=O)NC[C@H]2C[C@@H]3CCN2C[C@@H]3c2cc(-c3cccs3)nn2C)c1 | ? | -15% | 79µM* | i | 1%
O=C(Cc1cccc(Cl)c1)N1CCN(Cc2ccccc2-c2cccnc2)CC1 | ? | / | ? | / | -9%
COc1cc2c(cc1OC1CCCC1)NC(=O)C21CCN(c2nc(C)cc(C)n2)CC1 | 89µM* | -8%[70.6 µM] | ? | i | -23%[88.5 µM]
CC(C)CN1Cc2ccccc2-n2ccnc2C12CCN(C(=O)C(C)C)CC2 | ? | -3% | -22% | i | -16%
O=C(Nc1ccc2n(c1=O)C[C@H]1C[C@@H]2CN(CC2CCCCC2)C1)C1CCCCC1 | 56µM* | -22%[70.6 µM] | ? | i | ?
CC(C)(C)c1ccc(-c2cn(C[C@H]3CC4CCN3C[C@@H]4C(=O)Nc3ccccc3)nn2)cc1 (stereo partly specified) | 28µM* | 1% | 28µM* | ? | -11%
CC[C@@H](C)[C@H]1C(=O)O[C@H](C(C)C)C(=O)N(C)[C@@H]([C@@H](C)CC)C(=O)O[C@H](C(C)C)C(=O)N(C)[C@@H]([C@H](C)CC)C(=O)O[C@H](C(C)C)C(=O)N1C | / | / | / | / | -2%[17.1 µM]
CSCC(=O)Nc1ccc2n(c1=O)C[C@H]1C[C@@H]2CN(C(=O)COc2ccccc2)C1 | -14%[172 µM] | -3%[70.6 µM] | 79µM* | i | -1%[88.5 µM]
COc1cc2c(cc1-c1cccnc1OC)NC(=O)C21CCN(C(C)=O)CC1 | -31%[172 µM] | -7%[70.6 µM] | ? | i | i
COc1cc2c(cc1OC1CCCC1)NC(=O)C21CCN(Cc2ccccc2)CC1 | ? | -14%[70.6 µM] | 89µM* | i | 3%[88.5 µM]
Cc1nc(-c2cccs2)cc([C@H]2CN3CC[C@H]2C[C@@H]3CNS(C)(=O)=O)n1 | ? | 1%[70.6 µM] | ? | i | -13%[88.5 µM]
